# CBFb-RUNX1 inh: qHTS Assay for Compounds Blocking the Interaction Between CBF-beta and RUNX1 for the Treatment of Acute Myeloid Leukemia | Runt-related transcription factor 1 (Homo sapiens) + Core-binding factor subunit beta … | AlphaScreen CBFb-His/RUNX1-biotin binding, biochemical | Potency, µM (series often up to 59.8 µM), for the others: at the highest dose activity, negative = inhibition, hits mostly inhibitors | 230,000 tested, under 10 active | AID 1477, 2009; further: % of control where 0% means no effect
#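 His-tagged CBF-beta and biotinylated RUNX1 (30 nM each) were premixed 20 min at room temperature, exposed to compound for 15 min, then given nickel-chelate and streptavidin AlphaScreen beads (50 ng each). After 90 min, AlphaScreen signal was read.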
# HTT cytoprotect: qHTS Multiplex Assay to Identify Dual Action Probes in a Cell Model of Huntington: Cytoprotection (ATP) | PC12 HTT-Q103 induced, cytoprotection, ATP luminescence, 40 h | Potency, µM (highest dose often 56.4 µM), without a hit: cytoprotection (ATP increase), hits mostly activators | hit rate 0.14% among 230,000; further: potency means the concentration at half of the fitted maximal effect; % of control where 0% means no effect; nearly all actives have a fitted effect of over 45% in size
#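 PC12 cells with ecdysone-inducible HTT exon 1 Q103-GFP, induced with 100 nM tebufenozide and co-treated with library compounds in a dose series (1536-well, 1500 cells/well). Cytoprotection read as ATP content by ATPlite luminescence.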
# HPGD inh: qHTS Assay for Inhibitors of HPGD (15-Hydroxyprostaglandin Dehydrogenase). 15-hydroxyprostaglandin dehydrogenase [NAD(+)] (Homo sapiens), P15428. purified HPGD, NADH fluorescence kinetic, PGE2 substrate. Potency, µM, for inactives: top-dose activity change, negative = inhibition, usual class: inhibitors. hit rate 4.3% among 150,000; active means well fitted inhibition curve with a large enough effect, not every such curve was filed as active; inconclusive means small, poorly fitted or top-dose-only effect, or another doubt; inactive means no such curve, though single readings can be large or run the other way; further: potency means the concentration at half of the fitted maximal effect; on the % scale 0 is the no-effect control and ±100 the full control effect
# Target sequence (P15428 whole entry, looked up): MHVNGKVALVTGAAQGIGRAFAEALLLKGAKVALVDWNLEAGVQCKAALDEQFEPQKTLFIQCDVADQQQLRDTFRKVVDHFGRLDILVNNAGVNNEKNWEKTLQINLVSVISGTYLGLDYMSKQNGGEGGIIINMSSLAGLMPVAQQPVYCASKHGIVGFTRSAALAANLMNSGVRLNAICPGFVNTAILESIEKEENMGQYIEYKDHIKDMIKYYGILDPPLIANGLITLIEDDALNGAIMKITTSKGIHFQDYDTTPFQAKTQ
#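 20 nM HPGD preincubated 15 min at room temperature with compound in 50 mM Tris-HCl pH 8, 0.01% Tween 20. Started with 1 mM NAD+ and 30 uM prostaglandin E2; NADH fluorescence (360/450 nm) read 5 times over 30-s intervals, last minus first.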
# HTT aggregate: qHTS Multiplex Assay to Identify Dual Action Probes in a Cell Model of Huntington: Aggregate Formation (GFP); PC12 HttQ103-GFP aggregates, Acumen cytometry, 40 h; Potency, µM (highest dose often 46.1 µM), inactives show at the top dose activity change, negative = inhibition, usual class: inhibitors; hit rate 1.1% among 220,000; AID 1688, 2009; further: potency means the concentration at half of the fitted maximal effect; on the % scale 0 is the no-effect control and ±100 the full control effect; nearly all actives have a fitted effect of over 60% in size
#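 Read-out: GFP aggregate count by laser scanning cytometer (488 nm excitation, 500-530 nm emission, 1–25 µm objects >6 SD above background). Cells: PC12, inducible HTTex1-Q103-GFP, 100 nM tebufenozide; compounds titrated.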
# PNC inhibitor: High Content Assay for Compounds that inhibit the Assembly of the Perinucleolar Compartment | PC3M PTB-GFP, PNC prevalence imaging, 16 h; active compounds read low | hit rate 3.1% among 140,000 | activity change (PNC), negative = inhibition, % at 10 µM;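 active means readout at or below -70, meaning at least 70% loss of cells showing the perinucleolar compartment, a nuclear body marking cancer cells; inconclusive means readout between -30 and a set limit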;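 further: plate controls were DMSO wells for no effect and camptothecin positive control wells for full effect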
#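 Read-out is percentage of cells bearing a perinucleolar compartment, from automated 20x imaging of fixed, Hoechst-stained PC3M PTB-GFP cells. Cells were seeded 4 h, then exposed 16 h to compound (23 nl of library stock) in duplicate plates.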
# ALDH1A1 block: qHTS Assay for Inhibitors of Aldehyde Dehydrogenase 1 (ALDH1A1); AID 1030, 2008; hit rate 7.3% among 220,000; Potency, µM (series often up to 75.3 µM), inactives show top-dose activity, negative = inhibition, most hits filed as inhibitors; Purified ALDH1A1, NADH fluorescence, propionaldehyde substrate; active means well fitted inhibition curve with a large enough effect, not every such curve was filed as active; inconclusive means small, poorly fitted or top-dose-only effect, or another doubt; inactive means no such curve, though single readings can be large or run the other way;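 further: potency means the concentration at half of the fitted maximal effect; plate controls were no enzyme wells and a reference inhibitor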
# Target sequence (P00352 whole entry, looked up): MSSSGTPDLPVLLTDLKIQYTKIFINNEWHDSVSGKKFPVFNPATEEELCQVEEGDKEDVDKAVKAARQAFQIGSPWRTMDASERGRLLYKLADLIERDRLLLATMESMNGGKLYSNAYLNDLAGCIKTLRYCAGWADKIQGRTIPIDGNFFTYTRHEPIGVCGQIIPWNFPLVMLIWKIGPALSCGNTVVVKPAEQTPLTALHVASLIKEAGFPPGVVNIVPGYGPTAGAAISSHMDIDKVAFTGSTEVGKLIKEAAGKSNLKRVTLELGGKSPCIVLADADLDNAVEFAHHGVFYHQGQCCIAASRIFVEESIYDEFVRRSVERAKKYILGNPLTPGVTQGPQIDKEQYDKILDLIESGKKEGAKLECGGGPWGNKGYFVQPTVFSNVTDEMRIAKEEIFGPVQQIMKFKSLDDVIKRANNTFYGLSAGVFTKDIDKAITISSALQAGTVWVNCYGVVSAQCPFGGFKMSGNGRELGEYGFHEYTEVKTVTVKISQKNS
# * hit, by the source's call; ? = inconclusive; . = no result given; [ ] = remark or other dose. An excerpt weighted towards active compounds, which were near 11% of everything screened. Unless noted, the call rests on the fitted dose curve; in most records, active means well fitted curve in the direction sought with a large enough effect; inconclusive means small, poorly fitted or top-dose-only effect, or another doubt; inactive means no such curve, though single readings can be large; an effect the other way counts as inactive or inconclusive.
SMILES,CBFb-RUNX1 inh,HTT cytoprotect,HPGD inh,HTT aggregate,PNC inhibitor,ALDH1A1 block
CCOc1ccc2nc(SCC(=O)Nc3nonc3C)[nH]c2c1,23.1%,-9.4%[10 µM],.,-10.3%[9.22 µM],.,-1.9%
O=C(CCN1C(=O)COc2ccccc21)NCCCN1CCN(c2ccccc2F)CC1,6.6%,-34.4%,-4.9%,3.16µM*,27.0,1.3%
CCN(C(=O)COC(=O)/C=C/c1cnc2ccccc2n1)c1ccccc1,5.1%,4.7%,.,-14.6%,.,?
CCC(C)Oc1ccc(/C=C/c2[nH]c(=O)[nH]c(=O)c2[N+](=O)[O-])cc1OC (centres undefined),10.8%,-8.7%,.,19.2%,.,-7.4%
COc1ccc(OC)c(N(CC(=O)Nc2ccc3c(c2)OCO3)S(=O)(=O)c2ccccc2)c1,2.2%,8.2%[10 µM],31.6µM*,16.4%,7.6,-6.0%
COc1ccc(C[C@@](C)(N)C(=O)O)cc1OC,10.6%[21.7 µM],?,-0.5%,11.5%[20.6 µM],.,-12.9%[20.9 µM]
CCCOC(=O)c1ccc(NC(=O)Oc2ccccc2)cc1,-14.4%,3.3%,?,-0.4%,-27.7,25.1µM*
COC(=O)CCCCCN1C(=O)NC(CC2CC2)C(C(=O)OCc2ccccc2)=C1C (centres undefined),14.9%,-31.4%,-13.4%,.,.,?
S=C(c1ccc(-c2cccc(Cl)c2)o1)N1CCOCC1,-21.5%,-28.8%,22.4µM*,-10.1%,22.3,11.2µM*
CCN(CC)c1ccc(N=Cc2cc(Br)ccc2O)cc1,-23.7%,-27.8%,.,-19.2%,.,7.94µM*
O=C(c1cc2cc(Br)cc(Br)c2oc1=O)N1CCCc2ccccc21,3.0%,-7.2%,-15.4%,-10.9%,20.2,?
CCN(CC(=O)Nc1sc2c(c1C#N)CCC(C)C2)Cc1nc2ccccc2c(=O)[nH]1 (centres undefined),10.6%,10.2%[10 µM],.,-23.5%,.,25.1µM*
CCOc1ncccc1C(=O)Nc1cccc(-c2nnc3n2CCCCC3)c1,-1.1%,27.9%[10 µM],.,-32.8%,.,-12.3%
CC1=C(C#N)c2nc(N)c(C#N)c(C)c2/C1=C\c1ccccc1,.,8.6%[10 µM],.,.,.,.
Cc1ccc(C)c(C(=O)CSc2n[nH]c(C(C)C)n2)c1,-3.6%,-2.2%,15.8µM*,4.4%,-7.5,-5.2%
Cc1nc2ccccc2c2oc(C(=O)N3CCc4ccccc4C3)cc12,-4.3%,-36.6%,-9.7%,?,7.1,25.1µM*
CCN1CCN(c2nc(C)nc3c2sc(=S)n3C)CC1,-2.1%,-5.4%,10µM*,-3.0%,-10.3,?
O=C(NC(=S)Nc1cc([N+](=O)[O-])ccc1O)c1cccnc1,-22.2%,-144.2%,.,-24.5%,.,10µM*
O=C(c1cc2cc(Br)cc(Br)c2oc1=O)N1CCCC1,-0.8%,5.7%[10 µM],28.2µM*,-22.0%,-18.7,?
CC1CCCC(NC(=O)CCC(=O)c2ccc(F)cc2)C1C (centres undefined),7.7%,-3.7%[10 µM],.,8.5%[9.22 µM],.,15.8µM*
CCN(CC)S(=O)(=O)c1ccc(C(=O)Nc2nnc(COC)o2)cc1,?,-41.5%,.,4.7%,.,-5.1%
CN1CCN(CCCNN)CC1,.,4.7%[10 µM],2.7%,.,.,14.0%[13.5 µM]
Cc1cc(C)nc(SCc2nnc(SCC#N)n2-c2cccc(Cl)c2)n1,3.0%,-8.7%,15.8µM*,-3.2%,-7.7,9.4%
N#CC1(NC(=O)CN2CCN(S(=O)(=O)c3ccccc3F)CC2)CCCC1,1.2%,11.5%[10 µM],.,21.7%[9.22 µM],.,.
COc1ccc(C2C(C(=O)c3ccco3)=C(O)C(=O)N2CCc2ccccc2)cc1OC (centres undefined),-8.0%,2.4%[10 µM],-12.1%,9.8%,-15.3,-5.0%
SMILES,CBFb-RUNX1 inh,HTT cytoprotect,HPGD inh,HTT aggregate,PNC inhibitor,ALDH1A1 block
COc1ccc(C2CC(=O)N3CN(c4ccccc4F)CSC3=C2C#N)cc1OC (centres undefined),-8.2%,-15.1%,?,1.3%,15.5,7.08µM*
CCOc1ccc(C2/C(=C(\O)c3ccc(OC)c(OC)c3)C(=O)C(=O)N2c2cc(C)on2)cc1OC (centres undefined),4.8%,-10.5%[0.074 µM],-12.8%,-12.2%,9.4,-2.9%
CCc1ccc(NC(=O)CSc2nc3cc(C(=O)OC)ccc3c(=O)n2Cc2ccco2)cc1,2.9%,-2.1%,-15.2%,-0.8%,-24.5,7.1%
COc1ncc2nc(-c3ccccc3)c(=O)n(CCC#N)c2n1,.,-35.4%,.,.,.,?
COc1ccc(N2C(=O)CC(N3CCCC4CCCCC43)C2=O)cc1 (centres undefined),7.1%,-15.7%,-13.1%,-12.3%,-23.9,8.91µM*
CCC(C)NC(=S)Nc1ccc(C(=O)OC)cc1 (centres undefined),2.2%,13.7%[10 µM],.,14.4%[9.22 µM],.,7.5%
O=C(O)c1cccc(-n2cccc2/C=C2\SC(=O)N(Cc3ccccc3F)C2=O)c1,?,8.2%[10 µM],?,15.8%,38.9,?
O=C(O)CN1C(=O)SC(Nc2ccccc2C(=O)O)C1=O (centres undefined),0.6%,11.5%,-25.6%,-2.9%[1.84 µM],-0.9,?
CCCCCCCC/C=C\CCCCCCCC(=O)NCc1ccc(O)c(OC)c1,2.5%[21.7 µM],-45.8%,?,7.5%,.,4.4%
Cn1nc(-c2ccccc2)cc1NS(=O)(=O)c1ccc(C#N)cc1,4.1%,-2.9%[10 µM],.,-15.9%[9.22 µM],.,.
COC(=O)[C@H](COC(C)(C)C)NC(=O)O[C@@H]1C(=O)c2ccc(OC)cc2O[C@H]1c1ccc2c(c1)OCO2,-8.6%,.,-5.2%,.,.,-3.7%
Cc1ccc(-n2[nH]c(C)c(C=Nc3ccc4[nH]c(=O)[nH]c4c3)c2=O)cc1,1.3%,1.2%[10 µM],-17.1%,?,60.0,-0.3%
CCOC(=O)c1nc2sc3c(c2c(=O)[nH]1)CCC(C)C3 (centres undefined),5.8%,10.0%[10 µM],.,8.4%[9.22 µM],.,.
FC(F)(F)c1nc(=S)c2ccccc2[nH]1,17.2%,11.5%,.,-20.7%,.,8.91µM*

# Screening results: PubChem BioAssay, National Center for Advancing Translational Sciences (NCATS)
